According to the antibiotic and cytotoxicity screens of Wong et al. (2023):
The whole screen tested about 39,000 compounds, of which about 3,300 (8.5%) were called active. The full list was thinned out, with actives kept by preference.

system: HepG2; experiment: cytotoxicity call (relative viability < 0.9); details: 10 µM

| SMILES | cytotoxicity call |
| --- | --- |
| Cc1ccccc1-c1ccc2c(c1)O[C@H](CN(C)C(=O)Nc1ccc(C(F)(F)F)cc1)[C@H](C)CN([C@H](C)CO)S2(=O)=O | inactive |
| C[C@@H]1CCCCO[C@@H](CN(C)CC2CCCCC2)[C@@H](C)CN([C@H](C)CO)C(=O)c2cc(NC(=O)Nc3ccc4c(c3)OCO4)ccc2O1 | active |
| C[C@H](CO)N1C[C@H](C)[C@@H](CN(C)C(=O)NC2CCCCC2)OCCCC[C@H](C)Oc2ccc(NC(=O)Nc3ccc(F)cc3)cc2C1=O | inactive |
| CC(C)CN(C(=O)COC(=O)c1c2c(nc3ccccc13)CCC2)c1c(N)n(Cc2ccccc2)c(=O)[nH]c1=O | inactive |
| CCCc1ncc(C[n+]2ccccc2C)c(N)n1.[Cl-] | inactive |
| C[C@H](CO)N1C[C@H](C)[C@@H](CN(C)C(=O)Nc2ccc3c(c2)OCO3)OCCCC[C@H](C)Oc2ccc(NC(=O)Nc3cccc4ccccc34)cc2C1=O | inactive |
| C[C@@H]1CN([C@@H](C)CO)C(=O)Cc2cc(NC(=O)Cc3ccccc3)ccc2O[C@@H]1CN(C)Cc1ccc(Cl)c(Cl)c1 | active |
| CCCN(C)C[C@@H]1OCCCC[C@@H](C)Oc2ccc(NS(C)(=O)=O)cc2C(=O)N([C@H](C)CO)C[C@H]1C | inactive |
| COCC(=O)N1C[C@@H](C)[C@H](OC)CN(C)C(=O)c2ccc(NC(=O)c3ccc(OC)cc3)cc2OC[C@@H]1C | inactive |
| Cc1ccc(S(=O)(=O)Nc2ccc3c(c2)C(=O)N([C@H](C)CO)C[C@@H](C)[C@@H](CN(C)CC2CCCCC2)OCCCC[C@H](C)O3)cc1 | active |
| C[C@H]1CN([C@@H](C)CO)C(=O)c2cc(NC(=O)Nc3ccc(C(F)(F)F)cc3)ccc2O[C@@H]1CN(C)Cc1ccc(Cl)c(Cl)c1 | inactive |
| C[C@@H]1CN([C@@H](C)CO)C(=O)CCCn2cc(nn2)CO[C@H]1CN(C)C(=O)Nc1ccc2c(c1)OCCO2 | inactive |
| C[C@@H]1CN([C@H](C)CO)C(=O)Cc2cc(NC(=O)Nc3ccc(C(F)(F)F)cc3)ccc2O[C@H]1CN(C)C(=O)Nc1ccc(F)cc1 | inactive |
| Cc1ccc(O)cc1 | inactive |
| CCC(=O)NCCC1CCc2ccc3c(c21)CCO3 (centres undefined) | active |
| CSc1c(-c2ccc(Cl)cc2)[nH]c2ccccc12 | active |
| COc1ccc(CN(C)C[C@@H]2Oc3c(NC(=O)Nc4ccc(C(F)(F)F)cc4)cccc3C(=O)N([C@@H](C)CO)C[C@H]2C)cc1 | active |
| CCS(=O)(=O)Nc1ccc2c(c1)C(=O)N(C)[C@H]1CC[C@@H](CC(=O)NCc3ccccc3F)O[C@H]1CO2 | inactive |
| C[C@@H]1CN([C@@H](C)CO)C(=O)Cc2cc(NC(=O)Cc3ccccc3)ccc2O[C@H]1CN(C)S(=O)(=O)c1cccs1 | inactive |
| C[C@@H]1CN([C@@H](C)CO)S(=O)(=O)c2ccc(C#Cc3ccccc3)cc2O[C@@H]1CN(C)S(=O)(=O)c1ccccc1F | inactive |
| CC(C)NC(=O)Nc1ccc2c(c1)CC(=O)N([C@H](C)CO)C[C@H](C)[C@H](CN(C)S(=O)(=O)c1ccc(Cl)cc1)O2 | inactive |

| SMILES | cytotoxicity call |
| --- | --- |
| COc1ccccc1OCC(O)CN1CCN(CC(=O)Nc2c(C)cccc2C)CC1.Cl.Cl (centres undefined) | inactive |
| C[C@@H]1CN([C@@H](C)CO)C(=O)Cc2cc(NC(=O)C3CCCCC3)ccc2O[C@H]1CN(C)Cc1ccc(Cl)c(Cl)c1 | inactive |
| C[C@@H]1CN([C@H](C)CO)C(=O)c2cc(NC(=O)Cc3ccccc3)ccc2O[C@@H](C)CCCCO[C@@H]1CN(C)C(=O)Nc1cccc2ccccc12 | inactive |
| C[C@H](CO)N1C[C@H](C)[C@H](CN(C)C(=O)Nc2ccccc2)Oc2ccc(NS(=O)(=O)c3cn(C)cn3)cc2C1=O | active |
| C[C@H](CO)N1C[C@H](C)[C@H](CN(C)Cc2ccc(C(F)(F)F)cc2)Oc2c(NC(=O)C3CCCCC3)cccc2C1=O | inactive |
| C[C@@H]1CCCCO[C@@H](CN(C)C(=O)CCC(F)(F)F)[C@H](C)CN([C@@H](C)CO)C(=O)c2cc(NC(=O)Cc3ccccc3)ccc2O1 | inactive |
| C[C@H](CO)N1C[C@H](C)[C@@H](CN(C)Cc2ccc(-c3ccccc3)cc2)Oc2ccc(NS(=O)(=O)c3ccccc3)cc2C1=O | inactive |
| O=C(C[C@@H]1C[C@@H]2c3cc(NS(=O)(=O)c4ccc(F)cc4)ccc3O[C@@H]2[C@H](CO)O1)NCc1ccncc1 | inactive |
| CO[C@@H]1CN(C)C(=O)c2cc(NC(=O)NC(C)C)ccc2OC[C@@H](C)N(Cc2ccc(-c3ccccn3)cc2)C[C@@H]1C | inactive |
| COc1ccc(S(=O)(=O)N(C)C[C@@H]2Oc3c(NC(=O)c4ccncc4)cccc3C(=O)N([C@@H](C)CO)C[C@H]2C)cc1 | inactive |
| C[C@@H]1CN([C@H](C)CO)C(=O)c2cc(NS(=O)(=O)c3ccc(F)cc3)ccc2O[C@@H]1CN(C)S(=O)(=O)c1cccs1 | inactive |
| CC(=O)O[C@H](C[C@H](O)[C@@](C)(CCC=C(C)C)O[C@H]1O[C@@H](CO)[C@@H](O)[C@@H](O)[C@@H]1O)/C(C)=C/COC[C@@H](O)[C@@H](O)[C@@H](O)[C@@H](O)CO | inactive |
| CC(C)(C[C@H]1CN(S(=O)(=O)c2cccc(C(F)(F)F)c2)c2cc(-c3cc(F)cc(OC(F)F)c3)ccc2O1)C(=O)O | inactive |
| COc1cccc(C#Cc2ccc3c(c2)O[C@H](CN(C)C(=O)c2ccccn2)[C@@H](C)CN([C@H](C)CO)S3(=O)=O)c1 | inactive |
| c1ccc(Nc2nc(-c3ccccc3)nc3ccccc23)cc1 | inactive |
| CC[C@H](C)C[C@H](C)CCCCCCCCC(=O)N[C@H]1C[C@@H](O)[C@@H](NCCN)NC(=O)[C@@H]2[C@@H](O)CCN2C(=O)[C@H]([C@H](O)CCN)NC(=O)[C@H]([C@H](O)[C@@H](O)c2ccc(O)cc2)NC(=O)[C@@H]2C[C@@H](O)CN2C(=O)[C@H]([C@@H](C)O)NC1=O | inactive |
| O=c1ccn([C@@H]2O[C@H](CO)[C@@H](O)[C@H]2O)c(=O)[nH]1 | inactive |
| C[N+](C)(C)C[C@@H](O)CC(=O)O | inactive |
| C[C@@H]1CN([C@H](C)CO)C(=O)c2cc(NC(=O)NC3CCCCC3)ccc2O[C@@H](C)CCCCO[C@H]1CN(C)C(=O)Nc1ccc(C(F)(F)F)cc1 | inactive |
| Cc1noc(C)c1NC(=O)N(C)C[C@@H]1Oc2ccc(NC(=O)NC(C)C)cc2CC(=O)N([C@@H](C)CO)C[C@@H]1C | inactive |
| COc1ccc(NC(=O)Nc2ccc3c(c2)C(=O)N([C@H](C)CO)C[C@H](C)[C@@H](CN(C)CC2CCCCC2)OCCCC[C@@H](C)O3)cc1 | inactive |

| SMILES | cytotoxicity call |
| --- | --- |
| COCC1=C(C(=O)OC(C)OC(=O)OC(C)C)N2C(=O)C(NC(=O)C(=NOC)c3csc(N)n3)C2SC1 (centres undefined) | inactive |
| NC(Cc1cc(I)c(Oc2ccc(O)c(I)c2)c(I)c1)C(=O)O (centres undefined) | inactive |
| Cc1noc(C)c1S(=O)(=O)N(C)C[C@H]1Oc2ccc(NC(=O)C3CC3)cc2CC(=O)N([C@H](C)CO)C[C@@H]1C | inactive |
| Cc1ccc(S(=O)(=O)N[C@H]2CC[C@@H](CC(=O)NCc3ccc(Cl)c(Cl)c3)O[C@H]2CO)cc1 | inactive |
| Cc1ccc(S(=O)(=O)N2C[C@@H](O)COC[C@@H]3O[C@@H](CC(=O)NCc4ccc5c(c4)OCO5)CC[C@H]32)cc1 | inactive |
| O=C(OC(C(F)(F)F)C(F)(F)F)N1CCN(Cc2ccc(C(F)(F)F)cc2N2CCCC2)CC1 | inactive |
| COc1ccc(CN(C)C[C@H]2OCCCC[C@H](C)Oc3ccc(NS(=O)(=O)c4ccc(F)cc4)cc3C(=O)N([C@@H](C)CO)C[C@H]2C)cc1 | active |
| N#C/C(=C\c1cccs1)c1csc2ccc(Cl)cc12 | inactive |
| COc1ccc(CN(C)C[C@@H]2OCCCC[C@@H](C)Oc3ccc(NS(=O)(=O)c4ccc(OC)cc4)cc3C(=O)N([C@H](C)CO)C[C@@H]2C)cc1 | inactive |
| Cc1noc(C)c1NC(=O)Nc1ccc2c(c1)C(=O)N([C@@H](C)CO)C[C@@H](C)[C@H](CN(C)S(=O)(=O)c1cccs1)OCCCC[C@@H](C)O2 | inactive |
| COc1ccc(S(=O)(=O)N(C)C[C@H]2Oc3c(cccc3N(C)C)C(=O)N([C@@H](C)CO)C[C@H]2C)cc1 | inactive |
| C[C@H](CO)N1C[C@H](C)[C@@H](CN(C)C(=O)Cc2cccnc2)Oc2cc(-c3cncnc3)ccc2S1(=O)=O | inactive |
| C[C@H](CO)N1C[C@H](C)[C@H](CN(C)Cc2ccccc2)Oc2ccc(NC(=O)Cn3cnnn3)cc2C1=O | inactive |
| CO[C@H]1CN(C)C(=O)c2cc(NC(=O)c3ccccc3)ccc2OC[C@@H](C)N(C(=O)CN(C)C)C[C@H]1C | inactive |
| COCCOC(=O)N1C(=O)[C@@]2(c3cc(C#CC4(O)CCCCCC4)ccc31)[C@H](c1ccc(OCCO)cc1)N1[C@H](c3ccccc3)[C@H](c3ccccc3)OC(=O)[C@H]1[C@@H]2C(=O)N1CCCCCCC1 | active |
| C[C@@H]1CCCCO[C@H](CN(C)CC2CC2)[C@@H](C)CN([C@H](C)CO)C(=O)c2cc(NC(=O)Nc3ccccc3)ccc2O1 | inactive |
| COc1ccc(Oc2cc(NCCC(F)(F)F)c3ncc(-c4ccc(C(=O)NC5CC5)c(C)c4)n3n2)c(F)c1F | inactive |
| C[C@H]1CN([C@@H](C)CO)C(=O)c2cccc(NC(=O)Nc3ccc4c(c3)OCO4)c2O[C@H]1CN(C)Cc1ccc(-c2ccccc2)cc1 | inactive |
| C[C@@H]1CN([C@@H](C)CO)C(=O)c2cccc(NS(=O)(=O)c3cccs3)c2O[C@H]1CN(C)S(=O)(=O)c1ccc(F)cc1 | inactive |
| C[C@H]1CCCCO[C@H](CN(C)C(=O)CCC(F)(F)F)[C@@H](C)CN([C@@H](C)CO)C(=O)c2cc(NC(=O)Cc3ccccc3)ccc2O1 | active |
